Source: PubChem BioAssay (EPA / NIEHS)
Some structures have more than one record in an assay (separate samples or runs), and their calls can disagree. Calls of active or inactive are those of the source. The calls were made as follows: active = hit-call score of the fitted dose curve at least 0.9, where 1 is the maximum; inactive = score below 0.9.

How the values were obtained:
Settings in all cases: mRNA level, 48 h; actives raise or lower the signal
CYP3A5 (gene 1577) = assay: LTEA_HepaRG_CYP3A5: Life Technologies and Expression Analysis (LTEA) Assay for CYP3A5 using HepaRG (AID 2283493)
How it was run: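 Differentiated HepaRG cells in serum-free induction medium were dosed 48 h with test chemicals (8-point half-log series, top 100 uM, 0.5% DMSO, duplicate). CYP3A5 mRNA measured by qRT-PCR, normalized to ACTB, GAPDH, POLR2A; bidirectional fit versus DMSO.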

[1] = read-out: Fatty Acid-Binding Protein 1 (FABP1), FABP1 (gene 2168); assay: LTEA_HepaRG_FABP1: Life Technologies and Expression Analysis (LTEA) Assay for Fatty Acid-Binding Protein 1 (FABP1) using HepaRG (AID 2283494)
How it was run: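 Differentiated human HepaRG cells were exposed in duplicate for 48 h in serum-free induction medium to 8-point half-log concentration series topping at 100 uM in 0.5% DMSO. FABP1 mRNA measured by TaqMan qRT-PCR, normalized to ACTB/GAPDH/POLR2A; bidirectional fit versus DMSO.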

[2] = read-out: Cytochrome P450 4A22 (Homo sapiens) (UniProt Q5TCH4); assay: LTEA_HepaRG_CYP4A22: Life Technologies and Expression Analysis (LTEA) Assay for Cytochrome P450 4A22 (CYP4A22) using HepaRG (AID 2283495)
How it was run: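 qRT-PCR of CYP4A22 mRNA (Fluidigm TaqMan, normalized to three housekeeping genes) after 48 h chemical exposure of HepaRG cells; 8-point half-log series, top 100 uM, 0.5% DMSO vehicle. Bidirectional curve fitting vs DMSO baseline.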

[3] = read-out: Cytochrome P450 7A1 (Homo sapiens) (UniProt P22680); assay: LTEA_HepaRG_CYP7A1: Life Technologies and Expression Analysis (LTEA) Assay for Cytochrome P450 7A1 (CYP7A1) using HepaRG (AID 2283496)
How it was run: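 Gene expression endpoint in human HepaRG liver cells treated for 48 h with test chemicals (up to 100 uM, 0.5% DMSO). Values come from bidirectional concentration-response fitting versus DMSO.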

[4] = read-out: Glutathione S-Transferase (GSTA2), GSTA2 (gene 2939); assay: LTEA_HepaRG_GSTA2: Life Technologies and Expression Analysis (LTEA) Assay for Glutathione S-Transferase (GSTA2) using HepaRG (AID 2283497)
How it was run: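 Human HepaRG cells, plated 48 h, then exposed in serum-free induction medium for 48 h to eight half-log concentrations up to 100 uM in 0.5% DMSO, duplicate. GSTA2 mRNA by qRT-PCR, normalized to ACTB/GAPDH/POLR2A; bidirectional fit versus DMSO.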

[5] = read-out: Glutamate-cysteine ligase catalytic (GCLC), GCLC (gene 2729); assay: LTEA_HepaRG_GCLC: Life Technologies and Expression Analysis (LTEA) Assay for Glutamate-cysteine ligase catalytic (GCLC) using HepaRG (AID 2283498)
How it was run: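 Differentiated human HepaRG cells, plated 48 h then switched to serum-free induction medium, were exposed in duplicate for 48 h to 8 half-log concentrations topping at 100 uM in 0.5% DMSO. GCLC mRNA was quantified by qRT-PCR against ACTB, GAPDH and POLR2A.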

[6] = read-out: growth arrest and DNA damage 45 (GADD45G), GADD45G (gene 10912); assay: LTEA_HepaRG_GADD45G: Life Technologies and Expression Analysis (LTEA) Assay for growth arrest and DNA damage 45 (GADD45G) using HepaRG (AID 2283499)
How it was run: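 Differentiated human HepaRG cells in serum-free induction medium were exposed for 48 h to 8 half-log concentrations up to 100 uM in 0.5% DMSO, in duplicate. GADD45G mRNA was measured by TaqMan qRT-PCR, normalised to ACTB, GAPDH and POLR2A, and fitted bidirectionally against DMSO.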

[7] = read-out: Glutamate-cysteine ligase regulatory (GCLM), GCLM (gene 2730); assay: LTEA_HepaRG_GCLM: Life Technologies and Expression Analysis (LTEA) Assay for Glutamate-cysteine ligase regulatory (GCLM) using HepaRG (AID 2283500)
How it was run: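 Differentiated human HepaRG cells exposed 48 h in serum-free induction medium to 8-point half-log concentrations (top 100 uM, 0.5% DMSO), in duplicate. GCLM mRNA quantified by qRT-PCR, normalized to ACTB, GAPDH, POLR2A; bidirectional fitting versus DMSO.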

[8] = read-out: Glutathione S-transferase M3 (GSTM3), GSTM3 (gene 2947); assay: LTEA_HepaRG_GSTM3: Life Technologies and Expression Analysis (LTEA) Assay for Glutathione S-transferase M3 (GSTM3) using HepaRG (AID 2283501)
How it was run: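 Differentiated HepaRG cells in serum-free induction medium were exposed in duplicate for 48 h to 8 half-log concentrations up to 100 uM in 0.5% DMSO. GSTM3 mRNA was measured by TaqMan qRT-PCR, normalized to ACTB/GAPDH/POLR2A, and fitted bidirectionally versus DMSO.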

[9] = read-out: Heat shock 70 kDa protein 1 (HSPA1A), gene 3303; assay: LTEA_HepaRG_HSPA1A: Life Technologies and Expression Analysis (LTEA) Assay for Heat shock 70 kDa protein 1 (HSPA1A) using HepaRG (AID 2283502)
How it was run: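 Differentiated human HepaRG cells in serum-free induction medium were exposed in duplicate for 48 h to eight concentrations (top 100 uM, half-log steps, 0.5% DMSO). HSPA1A mRNA was quantified by qRT-PCR, normalized to ACTB, GAPDH and POLR2A, and fitted bidirectionally against DMSO.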

[10] = read-out: Hypoxia-inducible factor 1-alpha (Homo sapiens) (UniProt Q16665); assay: LTEA_HepaRG_HIF1A: Life Technologies and Expression Analysis (LTEA) Assay for Hypoxia-inducible factor 1 (HIF1A) Trancription factor using HepaRG (AID 2283503)
How it was run: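 HepaRG, 48 h exposure, 8-pt half-log series from 100 uM, 0.5% DMSO vehicle, duplicates. Readout: HIF1A transcript by qRT-PCR (Fluidigm array), housekeeping-normalised. Bidirectional curve fit vs DMSO baseline.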

[11] = read-out: 3-Hydroxy-3-Methylglutaryl-CoA Synthase 2 (HMGCS2), HMGCS2 (gene 3158); assay: LTEA_HepaRG_HMGCS2: Life Technologies and Expression Analysis (LTEA) Assay for 3-Hydroxy-3-Methylglutaryl-CoA Synthase 2 (HMGCS2) using HepaRG (AID 2283504)
How it was run: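 Differentiated human HepaRG cells were exposed in duplicate for 48 h in serum-free induction medium to eight concentrations (top 100 uM, half-log steps, 0.5% DMSO). HMGCS2 mRNA was quantified by TaqMan qRT-PCR, normalised to ACTB, GAPDH and POLR2A, then fitted bidirectionally against DMSO.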

HGF (gene 3082) = assay: LTEA_HepaRG_HGF: Life Technologies and Expression Analysis (LTEA) Assay for Hepatocyte Growth Facto (HGF) using HepaRG (AID 2283505)
How it was run: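 Differentiated human HepaRG cells in serum-free induction medium were exposed in duplicate for 48 h to eight concentrations (top 100 uM, half-log steps, 0.5% DMSO). HGF mRNA was quantified by qRT-PCR, normalized to ACTB, GAPDH and POLR2A.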

[12] = read-out: Insulin Like Growth Factor 1 (IGF1), IGF1 (gene 3479); assay: LTEA_HepaRG_IGF1: Life Technologies and Expression Analysis (LTEA) Assay for Insulin Like Growth Factor 1 (IGF1) using HepaRG (AID 2283506)
How it was run: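 Differentiated human HepaRG cells were dosed for 48 h in serum-free induction medium with 0.5% DMSO, eight half-log concentrations up to 100 uM, in duplicate. IGF1 mRNA was quantified by qRT-PCR normalized to ACTB, GAPDH, POLR2A; bidirectional fitting versus DMSO.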

[13] = read-out: Intercellular Adhesion Molecule 1 (ICAM1), ICAM1 (gene 3383); assay: LTEA_HepaRG_ICAM1: Life Technologies and Expression Analysis (LTEA) Assay for Intercellular Adhesion Molecule 1 (ICAM1) using HepaRG (AID 2283507)
How it was run: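 Differentiated HepaRG cells in serum-free induction medium were exposed in duplicate for 48 h to eight half-log concentrations up to 100 uM in 0.5% DMSO. Transcript levels were measured by qRT-PCR normalized to ACTB, GAPDH and POLR2A; bidirectional fits relative to DMSO.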

[14] = read-out: Insulin-like growth factor-binding protein 1 (IGFBP1), IGFBP1 (gene 3484); assay: LTEA_HepaRG_IGFBP1: Life Technologies and Expression Analysis (LTEA) Assay for Insulin-like growth factor-binding protein 1 (IGFBP1) using HepaRG (AID 2283508)
How it was run: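 Differentiated human HepaRG cells in serum-free induction medium were exposed in duplicate for 48 h to eight concentrations, top 100 uM with half-log dilutions, in 0.5% DMSO. Transcript levels came from qRT-PCR normalised to ACTB, GAPDH and POLR2A, fitted bidirectionally against DMSO.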

[15] = read-out: Interleukin 6 (IL6), IL6 (gene 3569); assay: LTEA_HepaRG_IL6: Life Technologies and Expression Analysis (LTEA) Assay for Interleukin 6 (IL6) using HepaRG (AID 2283509)
How it was run: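 Differentiated human HepaRG cells, plated 48 h then switched to serum-free induction medium, were exposed in duplicate for 48 h to eight half-log concentrations up to 100 uM in 0.5% DMSO. IL6 mRNA measured by qRT-PCR, normalized to ACTB/GAPDH/POLR2A.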

[16] = read-out: Interleukin 6 Receptor (IL6R), IL6R (gene 3570); assay: LTEA_HepaRG_IL6R: Life Technologies and Expression Analysis (LTEA) Assay for Interleukin 6 Receptor (IL6R) using HepaRG (AID 2283510)
How it was run: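 Differentiated human HepaRG cells, plated 48 h then switched to serum-free induction medium, were dosed in duplicate for 48 h at eight half-log concentrations up to 100 uM in 0.5% DMSO. IL6R mRNA quantified by qRT-PCR, normalized to ACTB/GAPDH/POLR2A; bidirectional fit versus DMSO.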

[17] = read-out: Potassium channel subfamily K member 1 (KCNK1), KCNK1 (gene 3775); assay: LTEA_HepaRG_KCNK1: Life Technologies and Expression Analysis (LTEA) Assay for Potassium channel subfamily K member 1 (KCNK1) using HepaRG (AID 2283511)
How it was run: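 Differentiated human HepaRG cells in serum-free induction medium were exposed in duplicate for 48 h to 8 half-log concentrations up to 100 uM in 0.5% DMSO. KCNK1 mRNA was measured by TaqMan qRT-PCR, normalized to ACTB, GAPDH and POLR2A, and fitted bidirectionally versus DMSO.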

[18] = read-out: Keratin 19 (KRT19), KRT19 (gene 3880); assay: LTEA_HepaRG_KRT19: Life Technologies and Expression Analysis (LTEA) Assay for Keratin 19 (KRT19) using HepaRG (AID 2283512)
How it was run: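 Differentiated human HepaRG cells, plated 48 h, were exposed in duplicate for 48 h in serum-free induction medium to eight half-log concentrations up to 100 uM in 0.5% DMSO. KRT19 mRNA was quantified by qRT-PCR, normalized to ACTB, GAPDH and POLR2A, and fitted bidirectionally versus DMSO.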

Measured: AC50

Chain of Hypoxia-inducible factor 1-alpha (Homo sapiens) (Q16665 whole entry, looked up): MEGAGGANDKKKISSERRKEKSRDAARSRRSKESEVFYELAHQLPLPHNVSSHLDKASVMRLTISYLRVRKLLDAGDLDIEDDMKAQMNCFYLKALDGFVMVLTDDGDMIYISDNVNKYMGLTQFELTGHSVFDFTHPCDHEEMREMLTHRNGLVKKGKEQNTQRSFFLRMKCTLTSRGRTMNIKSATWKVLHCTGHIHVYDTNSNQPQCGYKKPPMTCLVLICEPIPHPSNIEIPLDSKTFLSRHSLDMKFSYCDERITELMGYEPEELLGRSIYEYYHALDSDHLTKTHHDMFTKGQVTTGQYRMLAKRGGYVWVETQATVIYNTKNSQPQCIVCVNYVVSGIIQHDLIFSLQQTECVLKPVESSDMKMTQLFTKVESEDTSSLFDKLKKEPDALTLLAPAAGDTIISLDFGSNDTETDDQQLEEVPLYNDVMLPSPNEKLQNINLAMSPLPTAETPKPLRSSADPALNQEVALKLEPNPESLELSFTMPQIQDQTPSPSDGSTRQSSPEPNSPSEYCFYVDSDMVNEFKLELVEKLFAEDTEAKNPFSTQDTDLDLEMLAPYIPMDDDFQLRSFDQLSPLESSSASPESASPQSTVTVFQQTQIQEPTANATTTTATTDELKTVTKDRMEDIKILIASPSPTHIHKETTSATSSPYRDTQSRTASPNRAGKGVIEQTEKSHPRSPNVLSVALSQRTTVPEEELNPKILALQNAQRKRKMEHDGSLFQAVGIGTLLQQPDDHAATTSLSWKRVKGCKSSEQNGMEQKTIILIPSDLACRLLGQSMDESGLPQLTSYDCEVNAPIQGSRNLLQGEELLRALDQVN

CCOC(=O)C(C)Oc1ccc(Oc2cnc3cc(Cl)ccc3n2)cc1 (configuration not stated)
inactive: [5] | [6] | [7] | [8] | [9] | [10] | [11] | HGF (gene 3082) | [13] | [14] | [15] | [16] | [17] | [18]
active: CYP3A5 (gene 1577) 628 nM | [1] 0.388 µM | [2] 43 µM | [3] 9.27 µM | [4] 15 µM | [12] 1.06 µM

CC(C)(c1ccc(O)cc1)c1ccc(O)cc1
inactive: CYP3A5 (gene 1577) | [1] | [2] | [3] | [4] | [5] | [6] | [7] | [8] | [9] | [10] | [11] | HGF (gene 3082) | [12] | [13] | [14] | [15] | [16] | [17] | [18]
active: [1] 50 µM | [9] 17.2 nM
